# The whole screen tested about 310,000 compounds, of which about 14,000 (4.5%) showed an effect of 50% or more. Effects have a minus sign here. The list comes from a sample in which strong results are over-represented; it also holds similar structures and randomly drawn compounds.
# Target: human ether-à-go-go-related gene (hERG) potassium channel (human, UniProt Q12809)
# Experiment: primary screen, population patch clamp on CHO cells stably expressing hERG; higher = less effect of the substance
# 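Further: peak tail current of the secondary pulse compared with the same well before compound.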
# Sequence of human ether-à-go-go-related gene (hERG) potassium channel (Q12809 whole entry, looked up): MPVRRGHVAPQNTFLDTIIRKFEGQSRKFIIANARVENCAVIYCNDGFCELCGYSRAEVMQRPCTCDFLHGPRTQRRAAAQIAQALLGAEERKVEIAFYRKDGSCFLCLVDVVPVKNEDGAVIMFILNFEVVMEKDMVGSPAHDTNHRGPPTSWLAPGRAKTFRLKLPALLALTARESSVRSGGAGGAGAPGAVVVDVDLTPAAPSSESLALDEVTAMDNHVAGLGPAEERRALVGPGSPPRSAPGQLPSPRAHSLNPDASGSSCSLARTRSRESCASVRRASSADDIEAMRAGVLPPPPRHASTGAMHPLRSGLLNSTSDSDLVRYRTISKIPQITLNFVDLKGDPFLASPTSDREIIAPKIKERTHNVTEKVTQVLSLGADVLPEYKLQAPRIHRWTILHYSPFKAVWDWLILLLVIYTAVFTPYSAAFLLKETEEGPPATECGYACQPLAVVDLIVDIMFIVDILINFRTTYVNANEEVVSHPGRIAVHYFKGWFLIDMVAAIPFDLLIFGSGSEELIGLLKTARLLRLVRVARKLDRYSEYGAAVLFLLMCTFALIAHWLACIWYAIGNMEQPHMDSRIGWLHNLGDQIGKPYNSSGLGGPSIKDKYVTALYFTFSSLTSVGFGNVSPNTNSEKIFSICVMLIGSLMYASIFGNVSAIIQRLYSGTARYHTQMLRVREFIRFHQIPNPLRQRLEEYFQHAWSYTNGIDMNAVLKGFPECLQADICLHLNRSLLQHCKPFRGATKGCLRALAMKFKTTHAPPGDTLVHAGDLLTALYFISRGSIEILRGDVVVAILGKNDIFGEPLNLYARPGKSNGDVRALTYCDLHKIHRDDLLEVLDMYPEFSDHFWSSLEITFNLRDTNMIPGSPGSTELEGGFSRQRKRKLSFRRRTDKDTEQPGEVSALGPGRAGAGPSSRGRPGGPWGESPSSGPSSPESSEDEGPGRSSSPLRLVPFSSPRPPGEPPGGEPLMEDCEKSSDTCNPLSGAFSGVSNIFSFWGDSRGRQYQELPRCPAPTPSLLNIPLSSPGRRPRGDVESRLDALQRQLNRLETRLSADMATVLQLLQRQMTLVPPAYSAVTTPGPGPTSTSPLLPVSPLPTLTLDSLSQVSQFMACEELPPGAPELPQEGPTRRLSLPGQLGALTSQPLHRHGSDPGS
row,Structure (SMILES),"hERG current change (%, negative = inhibition) at 10uM [%]"
1,O=C(NCCCN1CCCC1=O)c1cccc(Oc2ccccc2)c1,10.5
2,Cc1ccc(N2CC(C(=O)N3CCC(C(=O)Nc4nnc(C(C)C)s4)CC3)CC2=O)cc1 (centres unmarked),10.7
3,Cc1ccc(C(C)C)c(OCC(=O)Nc2ccc3c(c2)nc(CCN2CCCCC2)n3C)c1,-75.8
4,O=C(c1cccc(F)c1)N1CCc2ccccc2C1,-7.14
5,Cc1ccc(S(=O)(=O)N2C(=O)/C(=C3\SC(=S)NC3=O)c3ccccc32)cc1,10
6,CCCCC1=CC2=CC(=O)C(C)(OC(=O)CC)C(=O)C2=CN1Cc1ccco1 (centres unmarked),-32
7,Cc1ccc(N(CC(=O)NCCSCc2ccco2)S(=O)(=O)c2ccc(C)cc2)cc1,-69.7
8,Nc1ccc(C2(c3ccc(N)cc3)CCCCC2)cc1,22.1
9,CN(C)CCCNc1c2c(nc3ccccc13)CCC2.Cl,-3.18
10,N#CCOc1coc(CN2CCN(c3cccc(Cl)c3)CC2)cc1=O,-0.696
11,N#Cc1ccccc1COC(=O)CCC(=O)c1cccs1,-4.58
12,O=C(CNc1cc(S(=O)(=O)N2CCOCC2)ccc1NCC1CCCO1)Nc1ccc(C(F)(F)F)cc1 (centres unmarked),-30.4
13,CCN1CCN(C(=O)c2cc3nc(-c4ccccc4)cc(C(F)(F)F)n3n2)CC1,-22
14,NNc1nc2c(Cl)ccc(Cl)c2s1,18.6
15,O=C(CCCOc1ccc(Cl)cc1)NCCc1ccccc1,5.77
16,Cc1ccc2nc(C(O)C(O)c3nc4ccc(C)cc4[nH]3)[nH]c2c1 (centres unmarked),-6.37
17,COc1ccc(NC(=O)C/C(C)=N/NC(=O)CCc2ccccc2)c(OC)c1,4.6
18,COc1ccc(N2CCN(C(=O)c3ccc(Cl)c(S(=O)(=O)N4CCCC4)c3)CC2)cc1,-31.6
19,CCC1CCCCN1C(=O)c1ccc(OC2CCN(C(=O)COC)CC2)cc1 (centres unmarked),6.08
20,CCOC(=O)C1(CCOc2ccccc2)CCN(Cc2cccs2)CC1,-81.8
21,CCOC(=O)c1c(NC(=O)CSc2nnc(-c3cccc(C)c3)n2CC)sc(C(C)=O)c1C,-18.9

row,Structure (SMILES),"hERG current change (%, negative = inhibition) at 10uM [%]"
1,Cc1cccc2c1N(CCOc1ccc(C(C)(C)C)cc1)C(=O)C2=O,-7.48
2,COc1ccc(/C=N/NC(=O)c2ccc(Cn3cc([N+](=O)[O-])cn3)o2)cc1O,15.8
3,Cc1c(C(=O)N2CCN(c3ccc(F)cc3)CC2)sc2ncnc(N3CCN(c4ccccn4)CC3)c12,-65.1
4,CC(C)(C)c1ccc(C(=O)OCCN2CCCCC2)cc1.Cl,-47.6
5,CC(=O)c1c(N2CCN(c3ccccc3)CC2)nc(=S)n(-c2ccccc2)c1C,-20.1
6,CCn1c(SCC(=O)NCc2cccs2)nnc1-c1cccs1,-20.9
7,O=C(NC1CCN(C(=O)Nc2ccccc2)CC1)C1CCCCC1,-7.88
8,CCOC(=O)/C(C#N)=C\c1ccc(N2CCN(C)CC2)cc1,-38.2
9,Cc1c(-n2c(SCC(C)C)nc3ccccc3c2=O)c(=O)n(-c2ccccc2)n1C,0.437
10,COCCCn1c(SCC(=O)N2CCOCC2)nc2ccccc2c1=O,-5.65
11,Cc1ccc(S(=O)(=O)NC(C)c2ccccc2)cc1[N+](=O)[O-] (centres unmarked),9.16
12,Cc1ccc(C)c(-n2c(C)cc(/C=N/NC(=O)c3c(C)nc4cc(C)ccn34)c2C)c1,-0.122
13,O=C(CCNC(=O)Cn1ccc2ccccc2c1=O)NCCN1CCN(c2ccccc2F)CC1,6.8
14,O=c1c2ccccc2nc(CSc2ncnc3nc[nH]c23)n1-c1ccc(Cl)c(Cl)c1,5.27
15,O=c1[nH]c2cc3c(cc2cc1CN(CCO)S(=O)(=O)c1ccccc1)OCCO3,-19
16,CS(=O)(=O)N1Cc2ccccc2CC1C(=O)OCC(=O)Nc1ccc2ccccc2c1 (centres unmarked),7.36
17,O=C(COC(=O)c1cc([N+](=O)[O-])ccc1N1CCOCC1)Nc1cc(F)ccc1F,-49.8
18,Cc1ccc(C)c(CSc2ccc3nnc(-c4ccccn4)n3n2)c1,-76.5
19,CCOC(=O)c1c(NC(=O)CSc2nnc(-c3ccccc3C)n2C)sc(C(C)=O)c1C,-63
20,CCCCn1c(SC(C)C(=O)NCC2CCCO2)nc2cc(C(=O)OC)ccc2c1=O (centres unmarked),-44.9
21,COc1ccc(N2CCC(CNC(=O)Nc3ccc(C)c(C)c3)C2)cc1 (centres unmarked),11.4

row,Structure (SMILES),"hERG current change (%, negative = inhibition) at 10uM [%]"
1,Cc1ccccc1NC(=O)C1CCN(C(=O)N2CCOc3ccccc32)CC1,-8.57
2,CCOc1ccc(C(=O)N2CCN(c3ccccc3)CC2)cc1OCC,-32.4
3,CCN=C1SC(C(N)=O)CC(=O)N1CC (centres unmarked),12.9
4,N#CC1(NC(=O)COC(=O)c2cc([N+](=O)[O-])ccc2N2CCOCC2)CCCCC1,-55.3
5,CCOC(=O)C1(CC2CCCCO2)CCN(S(=O)(=O)c2ccccc2)CC1 (centres unmarked),9.64
6,O=C(Nc1ccccc1C(=O)NC1CC1)c1ccccc1,12.9
7,CC(C)n1cnc2c(Nc3ccc(F)c(Cl)c3)nc(NCCO)nc21,-39
8,O=C(CSc1nc2ccccc2s1)NCCOc1ccc(Cl)cc1,-3.32
9,Cc1cccc(OCC(O)Cn2c(N3CCCCC3)nc3c2c(=O)n(C)c(=O)n3C)c1 (centres unmarked),-13.7
10,O=C(NCCCN1CCC(Cc2ccccc2)CC1)C1CCC(=O)N1C1CCCC1 (centres unmarked),6.52
11,CCOc1ccc(NC(=O)CN(C)C(=O)/C=C/c2ccco2)cc1OCC,-61.2
12,O=C(CNc1cccc([N+](=O)[O-])c1)N/N=C/c1ccc([N+](=O)[O-])o1,-36
13,CCOC(=O)CSc1ncc(-c2cccc(Cl)c2)cn1,-17.4
14,Cc1nn2c(NCCN3CCOCC3)c3c(nc2c1-c1ccccc1)CCCC3,-76.5
15,O=C(NCc1cccc(Br)c1)C1CC2Cn3c(nc4ccccc43)C2N1Cc1ccccc1 (centres unmarked),-74.2
16,CC(CNc1ccc([N+](=O)[O-])cc1)NC(=O)c1ccccc1Br (centres unmarked),-50.6
17,O=C(CSc1nnc(-c2ccco2)c(-c2ccco2)n1)c1ccccc1,4.5
18,O=C(NCCN1CCOCC1)c1cc2c(=O)n3ccccc3nc2n1Cc1ccccc1,-5.9
19,Cc1ccc(/C(N)=N/OC(=O)c2ccc3ccccc3c2)cc1,0.62
20,N#CC1(NC(=O)COC(=O)c2cc(=O)[nH]c3ccccc23)CCCCC1,14

# Reference: paper PMC4336329 (PLoS ONE, 2015)
